Data from PubChem BioAssay AID1903 (Southern Research Specialized Biocontainment Screening …, 2009).
“And” between values parts separate entries of the source, which are not always exact repeats. Equal values may be shown once. Among all 310,000 compounds or so, about 1,200 (0.39%) were called active. No rule for the calls is given here. Not all results are given here. Potency and affinity values are given separately.

Target: Large T antigen (Simian virus 40) (UniProt P03070)
Test: SV40 large T antigen inhibitors, biochemical (AID 1903)
Details: SV40 large T antigen ATPase/helicase inhibition assay; at 20 µM; hits give high values

Sequence of Large T antigen (Simian virus 40) (P03070 whole entry, looked up): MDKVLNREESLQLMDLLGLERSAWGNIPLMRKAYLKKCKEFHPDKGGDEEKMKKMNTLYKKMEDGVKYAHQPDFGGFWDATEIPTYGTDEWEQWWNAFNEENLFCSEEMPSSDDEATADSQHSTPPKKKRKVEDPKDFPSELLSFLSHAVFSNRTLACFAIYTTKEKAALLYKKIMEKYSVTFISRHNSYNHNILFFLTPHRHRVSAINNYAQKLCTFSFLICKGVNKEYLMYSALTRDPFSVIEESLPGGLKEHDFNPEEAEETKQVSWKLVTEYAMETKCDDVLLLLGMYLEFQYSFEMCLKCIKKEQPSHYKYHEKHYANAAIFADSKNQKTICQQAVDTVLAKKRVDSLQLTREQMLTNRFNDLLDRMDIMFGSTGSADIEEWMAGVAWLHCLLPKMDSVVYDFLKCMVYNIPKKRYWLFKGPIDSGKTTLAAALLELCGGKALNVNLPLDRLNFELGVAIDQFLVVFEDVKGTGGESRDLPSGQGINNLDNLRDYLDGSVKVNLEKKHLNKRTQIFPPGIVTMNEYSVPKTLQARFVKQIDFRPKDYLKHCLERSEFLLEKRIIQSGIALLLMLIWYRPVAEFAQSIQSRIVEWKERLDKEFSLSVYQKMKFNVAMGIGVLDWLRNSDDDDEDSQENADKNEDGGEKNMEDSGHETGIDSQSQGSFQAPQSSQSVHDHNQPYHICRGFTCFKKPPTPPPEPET

inhibition, inactive:
CCCCC(CCCCl)C(=O)Nc1ccccc1 (stereo not drawn) 0.43%, CCN1CCCC1CNC(=O)COc1cc(=O)n(C)c2ccccc12 (stereo not drawn) -0.09%, CC(=O)C[C@H]1c2ccccc2S(=O)(=O)N1C1CCCC1 3.17%, CC(C)CCN1CCN(Cc2cccc3cccnc23)CC1CCO (stereo not drawn) -6.36%, CCN1CCN(C(=O)c2ccc(OCC(=O)Nc3ccc(F)cc3)c(OC)c2)CC1 4.11%, COc1ccc(N2Cc3ccccc3C2=O)cc1 2.48%, O=C1c2ccccc2CN1c1ccccc1 5.42%, CCN(Cc1ccccc1)S(=O)(=O)c1ccc(OC)c2ncccc12 11.3%, COc1cc(-c2noc(CCC(=O)NC3CCCCC3)n2)cc(OC)c1OC 25.3%, COc1ccc(C(=O)c2ccc(OC)c(N)c2)cc1N 8.57%, CN(C)c1ccc(Cl)cc1N 1.86%, O=C(CCS(=O)(=O)c1ccc(F)cc1)N1CCN(c2ccccc2)CC1 18.3%, CC(=C/c1ccc(C(C)C)cc1)/C=N/NC(=O)Cn1nc(C)cc1C 2.16%, Nc1nc(-c2cccs2)c(CC(=O)O)s1 23.1%, CC(=O)Nc1sc(NC(=O)c2ccccc2)nc1-c1cccs1 6.41%, O=[N+]([O-])c1cccc(C2(O)COc3ccccc3O2)c1 (stereo not drawn) 6.64%, CCn1c(COc2ccccc2)nnc1SCC(=O)NC1CCCCC1 8.87%, CCOC(=O)C1CCN(Cc2cc(=O)n3c(-c4ccccc4)csc3n2)CC1 2.57%, O=c1cc(CN2CCN(c3ccccc3)CC2)nc2scc(-c3ccccc3)n12 3.32%, Cc1ccc(N(C(=O)CNC(=O)c2ccco2)C(C(=O)NCC2CCCO2)c2ccccc2)c(C)c1 (stereo not drawn) 18.4%, CCN(CC)S(=O)(=O)c1ccc(Nc2nc3ccccc3n3nnnc23)cc1 -2.08%, N#CC1=C(S)N(c2ccccc2)C(c2ccc(-c3cc(Cl)ccc3Cl)o2)NC1=O (stereo not drawn) 33.3%, N#CC1=C(S)N(c2ccccc2)C(c2ccc(-c3cccc(Cl)c3)o2)NC1=O (stereo not drawn) 34.4%, Cc1cccc(N(CC(=O)N2CCCC2)S(C)(=O)=O)c1 7.43%, CSc1ccccc1NC(=O)CN(C)Cc1cccc(Cl)c1 8.82%, COc1ccc(N/C(C)=C/C(=O)c2ccccc2)cc1 9.38%, COc1ccc(C(=O)/C=C(\C)Nc2ccc3c(c2)OCO3)cc1 5.13%, CCCc1nc(C(C)(C)O)c(C(=O)O)n1Cc1ccc(-c2ccccc2-c2nn[nH]n2)cc1 -1.62% and 6.85%
